Tests used:
[1] = target: IKZF1 (dCK*-IKZF1 fusion in HEK293FT) (UniProt Q13422); assay: inhibition of IKZF1 HTRF signal (DMSO = 0%, pomalidomide 10 uM = 100%); higher = lower IKZF1 protein level; settings: compound concentration: 5 uM, overnight (~20 h)
In short: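 For percent inhibition of IKZF1 signal, each plate was normalised to vehicle and to a reference degrader. Cells were HEK293FT stably expressing an IKZF1 fusion, plated at 2000/well in 384-well format and treated overnight at 37 °C with 5 μM compound, one well each. Lysates were probed overnight with a commercial HTRF total-IKZF1 antibody kit, with the 665/620 nm ratio background-subtracted and vehicle and degrader fixed at 0% and 100%.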

[2] = system: HEK293FT dCK*-only; assay: relative growth in counter assay (no AraC = 100%, AraC + DMSO = 0%); higher = more growth rescue independent of IKZF1; settings: compound concentration: 5 uM; AraC concentration: 0.3 uM; overnight pretreatment + 4 days AraC
In short: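 HEK293FT cells carrying only an engineered kinase construct were plated at 300 per well (384-well) and given 5 μM compound 2 h later. Following overnight at 37 °C, a nucleoside suicide substrate (0.3 μM) plus medium was added for 4 days. Hoechst 33342-stained nuclei were imaged and counted on day 5, with 100% assigned to wells without suicide substrate and 0% to substrate plus vehicle on each plate.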

[3] = system: HEK293FT dCK*-IKZF1; assay: relative growth recovery (pomalidomide 10 uM = 100%, DMSO = 0%); higher = more growth rescue (IKZF1 fusion degradation); settings: compound concentration: 5 uM; AraC concentration: 0.3 uM; overnight pretreatment + 4 days AraC
In short: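 HEK293FT cells stably expressing a dCK*-IKZF1 fusion (300/well, 384-well) received 5 μM compound 2 h after seeding. After overnight at 37 °C they received a nucleoside suicide substrate at 0.3 μM plus medium for 4 days. On day 5, Hoechst 33342-stained nuclei were counted by whole-well imaging. Growth recovery was normalised per plate to a reference degrader (100%) and vehicle (0%); values are means of duplicates run on different days.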

IKZF1 (dCK*-IKZF1 fusion in HEK293FT), sequence (Q13422 whole entry, looked up, the tested form may be a part): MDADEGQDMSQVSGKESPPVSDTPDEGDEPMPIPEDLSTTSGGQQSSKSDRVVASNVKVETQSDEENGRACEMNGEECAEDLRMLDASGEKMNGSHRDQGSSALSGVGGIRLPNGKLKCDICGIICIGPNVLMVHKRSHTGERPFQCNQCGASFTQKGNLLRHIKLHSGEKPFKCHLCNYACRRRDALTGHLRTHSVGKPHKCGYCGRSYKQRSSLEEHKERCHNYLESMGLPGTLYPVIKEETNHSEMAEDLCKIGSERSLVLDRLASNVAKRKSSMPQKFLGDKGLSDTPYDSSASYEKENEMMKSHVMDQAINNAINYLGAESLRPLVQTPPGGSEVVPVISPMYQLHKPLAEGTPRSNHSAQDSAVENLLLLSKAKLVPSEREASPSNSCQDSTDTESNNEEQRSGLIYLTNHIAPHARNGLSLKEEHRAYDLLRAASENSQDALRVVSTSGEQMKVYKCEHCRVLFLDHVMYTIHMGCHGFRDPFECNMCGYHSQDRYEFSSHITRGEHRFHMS

Compound | inhibition of IKZF1 HTRF signal [1] [%] | relative growth in counter assay [2] [%] | relative growth recovery [3] [%]
CCCCCCCCCCC(=O)O[C@H]1CC[C@H]2[C@@H]3CCC4=CC(=O)CC[C@]4(C)[C@H]3CC[C@]12C [Testosterone (undecanoate)] | -31.5 | 4.31 | -0.23
CC[C@@]1(O)C(=O)OCc2c1cc1n(c2=O)Cc2cc3ccccc3nc2-1 [camptothecin] | -10.9 | -34.5 | -12.9
Fc1ccc(C(OCCN2CCN(CCCc3ccccc3)CC2)c2ccc(F)cc2)cc1 [vanoxerine] | -25.6 | -32.4 | -10.5
COC[C@H]1OC(=O)c2coc3c2[C@@]1(C)C1=C(C3=O)[C@@H]2CCC(=O)[C@@]2(C)C[C@H]1OC(C)=O [Wortmannin] | 1.66 | 0.96 | 1.92
OC1=[C@]([C@]2=C(O)C(C(C=O)=C(O)C(O)=C3C(C)C)=C3C=C2C)C(C)=CC4=C1C(C=O)=C(O)C(O)=C4C(C)C [gossypol] | -16.2 | -34.8 | -11.7
CC(Cc1ccccc1)NCCC(c1ccccc1)c1ccccc1 (stereo unspecified) [prenylamine] | -23.8 | 9.26 | -0.73
c1ccc(CCCN2CCN(CCOC(c3ccccc3)c3ccccc3)CC2)cc1 | -28.8 | -4.09 | 3.4
Cc1cc(O)c2c(=O)c3c(O)cc(O)c4c5c(O)cc(O)c6c(=O)c7c(O)cc(C)c8c1c2c(c34)c(c78)c65 [Hypericin] | 13.4 | -9.3 | -3.8
O=C(N/N=C/c1ccc([N+](=O)[O-])o1)c1cc([N+](=O)[O-])cc([N+](=O)[O-])c1O | 2.89 | -3.38 | -2.9
COc1cc([C@@H]2c3cc4c(cc3[C@H](O)[C@H]3COC(=O)C23)OCO4)cc(OC)c1OC (stereo partly specified) [Podofilox] | 49.2 | -34 | -12.1
CC(=O)OC[C@]12CCC(C)=C[C@H]1O[C@@H]1[C@H](O)[C@@H](OC(C)=O)[C@@]2(C)[C@@]12CO2 [Diacetoxyscirpenol] | 93.3 | -34.2 | -12.7
C[C@H]1CCC/C=C/C2C[C@H](O)C[C@H]2[C@H](O)/C=C/C(=O)O1 (stereo partly specified) [brefeldin-a] | 2.49 | -32.6 | -10
C=C1[C@@H](C)[C@H]2[C@H](Cc3ccccc3)NC(=O)[C@]23OC(=O)/C=C/[C@H](O)CCC[C@@H](C)C/C=C/[C@H]3[C@@H]1O [Cytochalasin B] | 32.2 | -30.2 | -8.39
CN(C)C(=S)SSC(=S)N(C)C | -13.8 | -35.1 | -12.7
CCCCCCCCCCCCCCCC[n+]1ccccc1 | -19.4 | -34.4 | -13
CC(C)C[C@H](NC(=O)[C@@H](O)[C@H](N)Cc1ccccc1)C(=O)NCCOCCOCCOCC(=O)O[C@H]1CC[C@H]2[C@@H]3CC[C@H]4CC(=O)CC[C@]4(C)[C@H]3CC[C@]12C.O=C(O)C(F)(F)F [PROTAC AR Degrader-4 (TFA)] | 16.9 | 12.3 | 8.26
O=c1c2ccccc2[se]n1-c1ccccc1 | -37.8 | -8.59 | -0.075
O=C(CCCN1CCC(n2c(=O)[nH]c3ccccc32)CC1)c1ccc(F)cc1 [benperidol] | -18.1 | 4.87 | 1.78
NCC1(CC(=O)O)CCCCC1 | -1.54 | -10.5 | -0.56

Compound | inhibition of IKZF1 HTRF signal [1] [%] | relative growth in counter assay [2] [%] | relative growth recovery [3] [%]
C[C@]12CC[C@H](O)C[C@H]1CC[C@@H]1[C@@H]2CC[C@]2(C)[C@@H](C3=CC(=O)OC3)CC[C@]12O [digitoxigenin] | 40.7 | -34.6 | -12.2
CO[C@H]1C[C@H](O[C@H]2CC[C@@]3(C)[C@H](CC[C@@H]4[C@@H]3CC[C@]3(C)[C@@H](C5=CC(=O)OC5)[C@@H](OC(C)=O)C[C@]43O)C2)O[C@@H](C)[C@@H]1O [Oleandrin] | 45.9 | -35 | -12.7
O=C(CCCN1CCC2(CC1)C(=O)NCN2c1ccccc1)c1ccc(F)cc1 [spiperone] | -3.55 | -1.41 | -0.995
Cc1cc(C(C#N)c2ccc(Cl)cc2)c(Cl)cc1NC(=O)c1cc(I)cc(I)c1O (stereo unspecified) | -5.04 | -3.81 | -0.555
COC(=O)[C@@]12OC[C@]34[C@H]([C@@H](O)[C@@H]1O)[C@@]1(C)CC(=O)C(O)=C(C)[C@@H]1C[C@H]3OC(=O)[C@H](OC(=O)/C=C(\C)C(C)C)[C@@H]24 [Bruceantin] | 43.7 | -34.9 | -12.3
C=C(C)CN1CC[C@]23c4c5ccc(O)c4O[C@H]2c2[nH]c4ccccc4c2C[C@@]3(O)C1C5 | -30.3 | -7.54 | -3.3
Oc1c(I)cc(I)cc1I | 11 | 4.58 | 2.79
CC[C@H]1C2CC3[C@@H]4N(C)c5ccccc5[C@]45C[C@@H](C2C5O)N3[C@@H]1O (stereo partly specified) | -0.05 | 5.04 | 1.42
CCCCC1(C2CCCC2)Cc2cc(OCCCC(=O)O)c(Cl)c(Cl)c2C1=O (stereo unspecified) | -38.8 | 2.86 | 0.8
C[C@@H]1C[C@@H]([C@H](O)CC2CC(=O)NC(=O)C2)C(=O)[C@@H](C)C1 | 79.8 | -33.1 | -12
C[C@@]12C(=O)OC(=O)[C@]1(C)[C@H]1CC[C@@H]2O1 [cantharidin] | 15.8 | 3.7 | -4.16
O=C1c2ccccc2C(=O)c2ccccc21 [anthraquinone] | -34.9 | 0.57 | -0.655
O=[N+]([O-])c1cc(O)c(O)c([N+](=O)[O-])c1 | -33.8 | 2.01 | 0.23
Clc1ccccc1C(c1ccccc1)(c1ccccc1)n1cccn1 | -25.1 | 1.96 | -1.69
O=c1[nH]c2ccccc2n1C1CCN(CCCC(c2ccc(F)cc2)c2ccc(F)cc2)CC1 [Pimozide] | -27.8 | -9.38 | -1.04
COc1ccc(C[C@H]2NC[C@H](O)[C@H]2OC(C)=O)cc1 [anisomycin] | 63.3 | -34.7 | -12.5
CC[C@H]1CN2CCc3cc(OC)c(OC)cc3C2C[C@@H]1CC1NCCc2cc(OC)c(OC)cc21 (stereo partly specified) | 38.3 | -34.9 | -12.4
COc1cc([C@@H]2c3cc4c(cc3[C@H](O)[C@H]3COC(=O)[C@H]23)OCO4)cc(OC)c1OC | 50 | -33.7 | -11.7

— the supplement of paper PMC12340641
